PrPC TRFRET = inhibitors of human cell surface prion protein PrPC. TR-FRET read-out. inhibition, % at 13.8 µM. actives 0.43% (n = 370,000); in the data active = inhibition above about 24%; also: 0% = median of the test wells and 100% = reference compound wells
PrP UTR inh = inhibition of PrP 5' UTR reporter expression | cell-based PrP 5' UTR mRNA reporter, plate reader | inhibition, % (test concentration not listed) | actives 0.35% (n = 340,000) | AID 488862; in the data active = inhibition above about 52%; also: 0 = median of the neutral control wells
Mtb FBA inh = inhibitors of M. tuberculosis fructose-bisphosphate aldolase | inhibition, % at 1 µM | purified M. tuberculosis FBA, fluorescence read-out | actives 2.3% (n = 360,000) | P9WQA3; in the data active = inhibition above about 27%;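 also: 0% = vehicle and 100% = reference inhibitor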
Target sequence (P9WQA3 whole entry, looked up): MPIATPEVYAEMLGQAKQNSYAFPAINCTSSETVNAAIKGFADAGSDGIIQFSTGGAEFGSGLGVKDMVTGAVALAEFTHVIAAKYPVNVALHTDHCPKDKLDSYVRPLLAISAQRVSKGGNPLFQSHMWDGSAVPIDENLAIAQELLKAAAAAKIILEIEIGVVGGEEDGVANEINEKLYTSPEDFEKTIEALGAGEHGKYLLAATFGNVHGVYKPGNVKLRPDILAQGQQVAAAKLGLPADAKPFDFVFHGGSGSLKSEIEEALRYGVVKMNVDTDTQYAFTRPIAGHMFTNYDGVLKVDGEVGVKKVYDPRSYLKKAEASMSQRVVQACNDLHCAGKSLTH
Yp Topo-I inh = inhibitors of Yersinia pestis topoisomerase I; Y. pestis Topo-I cleavage product accumulation, plate reader; activity, % at 10 µM; actives 0.064% (n = 360,000); AID 504884; in the data active = activity above about 50%, passing the limit was not always enough
GDH-TPI counter = inhibits GDH-TPI coupling enzymes, artifact for Mtb FBA screen. GDH-TPI coupled enzyme counterscreen, NADH absorbance. inhibition, % at 4.8 µM. actives 1.2% (n = 360,000); in the data active = inhibition above about 30%;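 also: 0% = DMSO wells and 100% = wells lacking the enzyme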
Mtb hypoxia inh = Mtb hypoxia fluorescent reporter inhibition | fluorescence inhibition, % (concentration not given with the values) | actives 0.1% (n = 300,000) | AID 1159583 | M. tuberculosis hypoxia-regulated fluorescent reporter, fluorescence; in the data active = fluorescence inhibition mostly above about 23%, no sharp cut-off; inactive = mostly below about 17%
* hit, by the source's call; x = not tested or not shown; + = active, no number. Only some compounds are listed: those with a hit (about 3.8% of all), similar ones and a draw of the others.

SMILES	PrPC TRFRET	PrP UTR inh	Mtb FBA inh	Yp Topo-I inh	GDH-TPI counter	Mtb hypoxia inh
O=C1c2cccc3cccc(c23)C(=O)N1c1ccccc1Cl	-36.9	-5.3	24.8	0.8	32.5*	7.5
CC(=O)c1sc2nc(-c3cccs3)cc(C(F)(F)F)c2c1N	-8.9	-13.6	+	0.8	17.6	-0.1
CN1CC2(Cc3c1ccc1ccccc31)C(=O)OC(C)(C)OC2=O	-15.9	8.3	+	-5.4	7.3	-78.8
O=C(NN=Cc1ccc(O)cc1)c1ccccc1NS(=O)(=O)c1cccs1	-1.4	-20.1	3.6	-11.2	37.1*	x
Cc1cc(=O)n2[nH]c(-c3ccccc3)cc2n1	7.5	-15.2	26.7	0.5	-5.8	x
COC(=O)c1ccccc1NC=C1CCc2c(c(C)nn2-c2ccccn2)C1=O	x	x	x	x	x	7.7
COCCCn1c(N)c(C(=O)NCc2ccco2)c2nc3ccccc3nc21	-7.2	-31.4	x	x	x	x
O=C(O)c1cc(-c2cccc(Cl)c2)nc2nc(N3CCCCC3)sc12	1.2	-17.6	+	-1.8	18.3	0.3
C=CCn1c(-c2cccc(OC)c2OC)n[nH]c1=S	10.6	-19.6	-0.6	5.2	-5.0	-0.5
C=C(C)C1Cc2cc3ccc(=O)oc3cc2O1 (stereo not drawn)	3.6	-16.3	184.5*	2.0	15.2	11.0
CCOC(=O)c1ccc(NS(=O)(=O)c2c(C)nc3sccn3c2=O)cc1	6.1	-23.3	1.5	-1.6	35.1*	11.4
O=[N+]([O-])c1ccccc1S(=O)(=O)Nc1ccc(S(=O)(=O)Nc2nccs2)cc1	2.2	1.6	-1.1	5.3	3.0	65.6*
CC1CN=C(N(C)C)N1CC1CCC(C(C)(C)C)CC1 (stereo not drawn)	x	x	x	x	x	11.2
CN(C)c1ccc(/C=N/NC(N)=S)cc1[N+](=O)[O-]	-49.4	-1.4	-2.5	-2.5	42.6*	x
O=C(c1cccc(-c2cncc3nccn23)c1)N1CCOCC1	3.5	x	+	-0.1	8.4	x
Cc1ccc2nc(-c3cccc(S(=O)(=O)N4CCCC4)c3)cn2c1	1.5	-38.5	3.5	19.6	10.6	x
Cn1c(O)c(N=NC(=O)CNC(=O)c2cccnc2)c2ccccc21	-37.0	-21.9	0.3	2.1	39.1*	-5.5
CCn1c(SCC(=O)c2ccccc2)nc2sc3c(c2c1=O)CCN(C)C3	2.5	-9.0	18.9	3.9	18.5	-8.7
COCCn1c(SCC(=O)N2CCCC2)nnc1-c1ccoc1C	-1.7	-16.8	129.7*	-1.5	-8.1	x
Nc1ccccc1C(=O)NN=C1C2CN3CCN(C2)CC1(Cc1ccccc1)C3	x	x	x	x	x	5.6
Cc1cccc(NC(=O)c2cnc3sccn3c2=O)n1	-0.6	-57.6	8.7	0.4	32.7*	4.9
C=C[C@@]1(C)CCC(C(C)=CC=CC(C)(C)O)CC1C(=C)C (stereo partly drawn)	x	x	x	x	x	1.8
N=c1c(C(=O)NCc2ccc(F)cc2)cc2c(=O)n3ccccc3nc2n1CCCN1CCOCC1	-21.9	-24.1	112.6*	-8.4	7.3	10.7
CCOc1ccc2c(C)c(Cl)c(=O)oc2c1	-12.3	-19.1	+	-3.7	12.2	x
O=S(=O)(c1ccccc1)N1N=C(c2cccs2)CC1c1ccc(Br)cc1 (stereo not drawn)	-0.1	10.4	9.2	-7.4	8.1	-5.7
SMILES	PrPC TRFRET	PrP UTR inh	Mtb FBA inh	Yp Topo-I inh	GDH-TPI counter	Mtb hypoxia inh
CCOC(=O)/C(C#N)=C1/C=CN(Cc2ccccc2)C=N1	18.6	-31.8	-2.7	4.7	48.3*	-1.2
Cn1c(=O)n(C)c2cc(C=NNC(=O)c3ccc(Cl)cc3Cl)ccc21	x	x	x	x	x	10.1
C#CCOCCOCCOCCNc1nc(N2CCN(C(=O)C(CCCCN)n3cc(C(N)CC(C)C)nn3)CC2)nc(N2CCN(C(=O)C(Cc3ccc(O)cc3)n3cc(C(N)C(C)CC)nn3)CC2)n1 (stereo not drawn)	x	x	x	x	x	4.1
COC(=O)C1=C(C)N(Cc2ccccc2)C(=O)NC1c1cccs1 (stereo not drawn)	x	x	x	x	x	7.4
Cc1sccc1C=NNC(=O)c1cccc2ccccc12	x	x	x	x	x	8.8
Cc1ccc(C(=O)N/C(=C\c2cccs2)c2nc3ccccc3[nH]2)cc1	10.3	-28.8	-0.1	4.7	43.5*	-1.4
Cc1cccc(Oc2coc3cc(OC(=O)c4cncc(Br)c4)ccc3c2=O)c1	5.9	-10.7	15.0	-9.6	12.6	12.5
NC(=NOC(=O)c1ccccc1Cl)c1cccc([N+](=O)[O-])c1	x	x	x	x	x	-5.7
Cc1cccc(OCCn2nc(C(=O)O)c3ccccc3c2=O)c1	2.2	-24.8	0.7	41.6	6.7	x
COc1ccc(C2Nc3ccccc3C(=O)N2NS(=O)(=O)c2ccccc2)c(OC)c1 (stereo not drawn)	-1.3	7.7	14.1	-0.9	7.7	3.5
O=C1C2C3C=CC(CC3)C2C(=O)N1/N=C/c1ccc(O)cc1 (stereo not drawn)	1.7	-47.1	-2.3	-7.3	31.9*	x
CCN(CC)c1ccc(/C=N/NC(=O)c2ccoc2C)c(O)c1	20.3	-33.3	11.5	-6.9	37.2*	x
CCCCNC(=S)NN=Cc1cccc(OCC)c1O	x	x	x	x	x	2.7
O=C(NN=Cc1cccnc1)c1cccc(S(=O)(=O)Nc2cccc(Cl)c2)c1	x	x	x	x	x	-3.7
Cc1ccccc1NC(=O)C1CCCN(S(=O)(=O)c2ccc3c(c2)C(C)(C)C(=O)N3C)C1 (stereo not drawn)	11.7	-10.9	-0.4	2.2	-13.9	-9.3
CC(C)n1c(=O)c(C=Nc2ccc(S(N)(=O)=O)cc2)c(O)n(Cc2ccco2)c1=O	-2.3	0.5	-2.1	-8.8	32.3*	12.5
CCOC(=O)/C(C#N)=C1\C(=O)N(Cc2ccccc2)c2ccccc21	-7.8	-3.5	-0.8	-4.7	19.7	7.6
CCO/C(C)=N/n1c2nc3ccccc3nc2c2c(=O)n(Cc3ccccc3Cl)c(C)nc21	-25.5	-14.8	-3.9	1.8	32.8*	x
C[C@]12c3[nH]c4cc(-c5ccco5)ccc4c3CCN1C(=O)[C@@H](CC(=O)NCCC1=CCCCC1)C[C@@H]2C(=O)N1CCOCC1	x	-14.9	15.1	26.0	5.5	-2.6
Cc1cc(=O)oc2c(CN(CC(C)C)CC(C)C)c(O)ccc12	-3.3	x	x	x	x	4.9
COc1cc(C=NNC(=S)Nc2cccnc2)cc(OC)c1OC	x	x	x	x	x	-0.6
COc1cc2ccccc2cc1C(=O)NN=Cc1cccnc1	x	x	x	x	x	48.2*
C=CCOc1ccc(/C=C/C(=O)OCC(=O)NCCCc2ccccc2)cc1	6.3	2.8	-0.1	52.6*	0.7	7.2
CC(C)(C)C(=O)c1sc(Nc2ccccc2)nc1N	0.2	-178.9	-3.5	-15.3	39.8*	-3.1
CC(=O)OC1CC[C@]2(C)C3=CC[C@]4(C)C(C(C)OC(C)=O)CCC4C3CCC2C1 (stereo partly drawn)	x	x	x	x	x	-4.9
CCSc1nc2c(c(=O)n(C)c(=O)n2C)n1Cc1ccc(Cl)cc1	-4.9	-13.8	-3.0	4.2	-2.5	x
